Data from ChEMBL document CHEMBL4513216, “Probing the Open Global Health Chemical Diversity Library for Multistage-Active Starting Points for Next-Generation Antimalarials” (ACS Infect Dis, 2020).
Screen size: about 69,000 compounds; about 8,600 (12%) showed an effect of 50% or more. The full list was thinned out, with strong results kept by preference.

tested on: Plasmodium berghei; test: Screen against P. berghei liver stage (PbLuc), transformed with Luciferase, at 10uM; assay type: functional, HepG2; details: tested at 10 uM

Row | SMILES | INHIBITION
1 | CCn1nccc1CNC(=O)C1CCCO1 (stereo not given) | 17%
2 | O=C(c1ccoc1)N1CCCC2(CCC(=O)N2Cc2cccnc2)C1 (stereo not given) | 42.3%
3 | Cc1ccc2nc(C)cc(NCCNS(=O)(=O)c3cccnc3)c2c1 | 39.7%
4 | C[C@@H]1CN(c2ccc(Cl)cn2)C[C@@]1(O)C1CC1 | 25.145%
5 | Cn1cc(CC(=O)N2CCCC(c3ccn[nH]3)C2)cn1 (stereo not given) | 5.11%
6 | COc1cccc(N2CCN(Cc3cccc(CCN)c3)CC2=O)c1 | 35.1%
7 | CCc1nc(C)c(C(=O)NCC2COc3cc(OC)ccc3C2)o1 (stereo not given) | 53.2%
8 | Cc1ccnc(NC(=O)c2ccc(F)c(S(=O)(=O)NC3CC3)c2)c1 | -25.4%
9 | Cc1ccc(CN2CCn3c(COc4cccnc4)cnc3C2C)o1 (stereo not given) | 25.8%
10 | N#Cc1csc(CNCCOc2ccc(Cl)cn2)c1 | 4.35%
11 | Cc1nc2c(cc1C(=O)Nc1ccccc1Cl)c(=O)n(C)c(=O)n2C | 18.6%
12 | CC(C)(C)c1ncc(C(=O)NCCNC(=O)Cc2ccccc2)s1 | 45.7%
13 | O=C(CN(Cc1cccs1)c1ccc(F)cc1)NC1CCOCC1 | 37.6%
14 | COc1cccc(OCCc2nc3c(cc2C(N)=O)CCC3)c1 | 54.8%
15 | Cc1cc2cc(CNC3CCN(CC(=O)N(C)C)CC3)oc2cc1C | 53.9%
16 | Cc1cc(=O)n(CC(=O)NCC2CCCO2)c(-c2ccccc2)n1 (stereo not given) | 21%
17 | CCN1CC(CN(C)Cc2nc(-c3ccc(F)cc3F)oc2C)CC1=O (stereo not given) | 26.5%
18 | Cc1nc(N2CCCN(C(=O)c3ccsc3)CC2)c2cnn(C)c2n1 | 14.4%
19 | Cn1ccnc1SCC(=O)NCc1ccc2c(c1)CCC(=O)N2 | 34.2%
20 | O=C(Cc1cccs1)Nc1cnn(C2CCOC2)c1 (stereo not given) | 5.91%
21 | COc1cccc(CN(C)Cc2cccc(C#N)c2)c1OC | -3.19%
22 | CN(CCCOc1ccccc1)Cc1nccn1C | 20.5%
23 | Fc1ccccc1Cn1c(C2CCNCC2)cc2cccnc21 | 52.55%
24 | Cc1cc(NC(=O)N2CCN(C)CC2C)n(CCC#N)n1 (stereo not given) | 53.4%

Row | SMILES | INHIBITION
25 | COc1ccc(OCCN2CCC(N3CCNC3=O)CC2)cc1 | 87.25%
26 | COc1cc(OC)cc(C2(O)CCN(Cc3nc(C)c(C)o3)CC2)c1 | 22.2%
27 | Cc1ncsc1C(=O)N1CC(C)Sc2ccccc21 (stereo not given) | 44%
28 | OC1(CNCCc2csc(-c3ncccn3)n2)CCNC1 (stereo not given) | 39.3%
29 | COCCN1CCCc2sc(C(=O)NCC3CCCO3)nc21 (stereo not given) | -50.8%
30 | CC(=O)N1CCC2(CC1)CNc1c(F)cccc12 | 29.5%
31 | CN1CCN(c2ccc(NC(=O)c3cccs3)c(C(F)(F)F)c2)CC1 | -29%
32 | COc1cccc(S(=O)(=O)N2C[C@H](OC)[C@]3(CCCO3)C2)c1 | 28.5%
33 | COCC1CN(C(=O)[C@H]2CCCO2)Cc2nnn(CC3CC3)c21 (stereo not given in full) | -4.99%
34 | CCOCC1CN(C(=O)N(C)C)Cc2nnn(CC3CC3)c21 (stereo not given) | -3.51%
35 | O=C1NC(C(=O)NCc2cccnc2Oc2ccccc2F)CO1 (stereo not given) | -12.1%
36 | O=C(Cc1csc(-c2ccccc2F)n1)NCc1cccc(C(=O)O)c1 | 0.29%
37 | O=C1CO[C@H]2CN(Cc3cccc4[nH]ccc34)C[C@@H]2N1C1CCOCC1 | 26.8%
38 | CCCn1nc(C)c(C(=O)N(C)[C@@H]2CC[C@@H](OC)[C@@H]2O)c1C | 40.65%
39 | CC1COCCN1Cc1nc(-c2ccc(Br)s2)no1 (stereo not given) | -50.8%
40 | CCC(C)c1csc(NC(=O)c2sc(-c3nnc[nH]3)nc2C)n1 (stereo not given) | 37.8%
41 | CC(C)(C)C(=O)N[C@H]1CC[C@H](Nc2nccc(-c3ccncc3)n2)C1 | 18.7%
42 | CCc1n[nH]c(C2CN(C(=O)CCCn3cccn3)CCO2)n1 (stereo not given) | 56.1%
43 | CC(Cn1cccn1)NCc1nc(-c2cccnc2)no1 (stereo not given) | 86.8%
44 | CN(CC1CCOCC1)C1CCCN(c2ccccn2)C1 (stereo not given) | 18.805%
45 | COc1ccc(OC)c(C2SCC(=O)Nc3n[nH]cc32)c1 (stereo not given) | 70.6%
46 | CC(C)Oc1ncnc2c1CCN(Cc1ccc(F)cc1)CC2 | 60.3%
47 | CCN(Cc1nc2c(cnn2C)c(=O)[nH]1)c1ccc(F)cc1 | 29.7%
48 | CC(C(=O)N1CCN(c2ncccn2)CC1)n1cncn1 (stereo not given) | 10%

Row | SMILES | INHIBITION
49 | COc1ccc(CNc2cnn(C)c(=O)c2Cl)cc1 | 52.3%
50 | CC(C)(C)CN1CCCC(c2nccnc2Nc2cnccn2)C1 (stereo not given) | 51.7%
51 | COCC(=O)N[C@H](C(=O)NC(C)c1cc(C)ccc1C)C(C)C (stereo not given in full) | 57.4%
52 | O=C(NCc1ccco1)[C@@H]1COC[C@H]2CN(c3ncc(F)cn3)C[C@H]21 | 3.88%
53 | CS(=O)(=O)NC[C@H]1OC[C@H]2CN(CCc3ccccc3)CC[C@H]21 | 2.7%
54 | CC(C)N1CCc2onc(Cn3cccc3)c2C1 | 4.02%
55 | CC(C)n1cc(CN2CCCN(C(=O)C3(C)CCOCC3)CC2)cn1 | 54.5%
56 | CC(C(=O)NCc1cccs1)N1CCN(Cc2nccn2C)CC1 (stereo not given) | 46.4%
57 | O=C(C1CCCCC1)N1C[C@@H]2CCN(c3cnccn3)C[C@@H]2C1 | -15.9%
58 | O=C(NCC(=O)N1CCCC(c2ccccc2)CC1)c1ccoc1 (stereo not given) | 23.4%
59 | Cn1ccnc1CN1CCN(Cc2noc(C3CC3)n2)CC1 | -15.5%
60 | N#CCCN(CC1CC1)Cn1cc(Cl)cn1 | 13.3%
61 | CC(=O)N1CCN(C(=O)c2[nH]nnc2Nc2ccccc2F)CC1 | -1.45%
62 | CC1=CC[C@@H]2CN(C(=O)c3ccc(-c4nc[nH]n4)cc3)C[C@@H]2C1 | 40.7%
63 | CC(C)(CCS(C)(=O)=O)CNC(=O)NC1CCCC1(C)C (stereo not given) | -21.9%
64 | Fc1ccc(CNCCn2cccn2)c(F)c1 | -13.3%
65 | Cc1ccc(-n2cc(S(=O)(=O)Nc3cccc(C(=O)O)c3C)cn2)cc1 | 68%
66 | CCc1ccc(CNC(=O)NC(C)CN2CCOCC2)s1 (stereo not given) | -3.95%
67 | COc1cc2nc3n(c(=O)c2cc1OC)CCN(C(=O)C(C)(C)C)CC3 | 32.3%
68 | Cc1cc(=O)[nH]c(-n2nc(C)c(CCC(=O)NCc3ccco3)c2C)n1 | 6.09%
69 | COC(=O)c1cccc(NS(=O)(=O)c2cnc(NC(C)=O)s2)c1 | 22.9%
70 | Cc1cnccc1CN(C)C(=O)C(C)(C)NC(=O)c1cccs1 | 37.9%
